Screening data: PubChem BioAssay, National Center for Advancing Translational Sciences (NCATS)
D1 agonist: agonists of human D1 dopamine receptor. actives 1% (n = 360,000). HEK293 T-REx D1 cells, calcium flux, agonist mode. P21728. activation, % at 2 µM; note: 0% is about no effect
Target sequence (P21728 whole entry, looked up): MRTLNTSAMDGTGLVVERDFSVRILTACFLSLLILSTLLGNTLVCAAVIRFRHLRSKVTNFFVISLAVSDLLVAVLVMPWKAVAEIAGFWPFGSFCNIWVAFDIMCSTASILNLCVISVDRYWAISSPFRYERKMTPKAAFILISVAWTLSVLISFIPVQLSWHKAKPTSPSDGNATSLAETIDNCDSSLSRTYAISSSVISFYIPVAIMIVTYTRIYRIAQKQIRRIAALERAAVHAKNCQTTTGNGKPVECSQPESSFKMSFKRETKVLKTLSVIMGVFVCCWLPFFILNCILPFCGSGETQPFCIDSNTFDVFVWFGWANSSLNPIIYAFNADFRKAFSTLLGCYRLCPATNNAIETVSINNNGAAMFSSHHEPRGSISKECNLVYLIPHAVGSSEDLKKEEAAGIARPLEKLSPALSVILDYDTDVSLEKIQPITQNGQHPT
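Agonism was scored from calcium flux recorded over 180 s (1 read/s) after pintool compound addition, following a 10-cycle baseline. Cells were inducible force-coupled HEK293 TREx D1, plated overnight at 30 C and loaded with no-wash calcium dye.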
D1 PAM: potentiators of human D1 dopamine receptor | actives 0.036% (n = 360,000) | potentiation, % at 10 µM | HEK293 TREx D1 cells, calcium flux, dopamine EC20 potentiation | AID 504651; in the data active = potentiation above about 30%; note: 0% is about no effect
TRHR agonist: TRH receptor (human) agonism; TRHR cells, calcium flux fluo-8, FDSS agonist mode; activation, % at 2 µM; P34981; actives 0.18% (n = 360,000); note: 0% is about no effect
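Steps: seed TRHR cells overnight; add fluo-8 no-wash Ca dye, RT 30 min–1.5 h; record 10 s baseline; pin-transfer compounds; monitor fluorescence 1 cycle/s for the agonist window. Calcium increases flag candidate agonists.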
D1 antagonist: blocks dopamine activation of the human D1 receptor; AID 504652; HEK293 TREx D1 cells, calcium flux, dopamine EC80; hits give low values; actives 3.2% (n = 360,000); P21728; activity change, negative = inhibition, % at 10 µM; in the data active = activity change below about -30%; note: % is set by controls: 0 for no effect and ±100 for the full control effect
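Kinetic fluorescence of a calcium dye serves as the read-out. D1-expressing Hek293 Trex cells, induced overnight at 30 C, are exposed to compound for 180 s before an EC80 dopamine addition, then read 180 s further.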
TRHR PAM: allosteric enhancers of human TRH receptor. actives 0.66% (n = 360,000). P34981. TRHR cells, fluo-8 calcium fluorescence, EC20 TRH enhancement. enhancement, % at 2 µM; in the data active = enhancement above about 30%; note: 0% is about no effect
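Enhancer read-out: after compound pinning and an initial kinetic agonist-mode read, an EC20 of TRH (10 nM final) was injected and fluo-8 calcium signal (Ex 480/Em 530) followed at 1 s/cycle for 100 cycles in TRHR-expressing cells.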
* = called active by the depositor. Rows were chosen to be rich in hits. Some 4.6% of all compounds tested hit in one or more screens of this group. Cut-off read from the data, not from the text of the source, unless noted: active = activation above about 30%; inactive = the rest.

SMILES | D1 agonist | D1 PAM | TRHR agonist | D1 antagonist | TRHR PAM
Cc1c(C)n(C(=O)CN2CCC(C)CC2)c2ccccc12 | 13 | 1 | 0 | -1 | 35*
CCCn1c(-c2nonc2N)nc2ccccc21 | 1 | -7 | 0 | -62* | -4
O=C1CCC(C(=O)N2CCCC(C(=O)c3ccc4c5c(cccc35)CC4)C2)=NN1 (stereo not drawn) | 2 | -3 | 1 | -33* | -2
Cc1ccc(OC(=O)c2cccc(C(=O)Oc3ccc(C)cc3)n2)cc1 | 1 | 0 | 1 | -17 | -4
COc1cccc(OC)c1OCC(O)CN1CCN(c2ccccc2F)CC1 (stereo not drawn) | 4 | -6 | -1 | -18 | 2
Cc1ccc(NC(=O)Cn2c(=O)n(CCC(=O)NCc3ccccc3Cl)c(=O)c3ccccc32)cc1 | 4 | 0 | -1 | 3 | 10
Cc1ccc(NC(=O)NCCN2CCN(c3ccccc3)CC2)cc1Cl | 13 | -5 | -1 | -16 | 13
C=CCN(C)CC/C=C1\c2ccccc2CSc2ccccc21 | 0 | -9 | 2 | -7 | -7
COc1cccc(NC(=O)C(OC(=O)CNC(=O)c2ccccc2)c2ccccc2)c1 (stereo not drawn) | -1 | 7 | -3 | 19 | 6
CCc1ccc(NCc2cc3cc4c(cc3n(CC(=O)Nc3ccccc3Cl)c2=O)OCO4)cc1 | 66* | -2 | 29 | -18 | -7
COc1ccc(-c2cc(C(=O)N3CCOCC3)no2)cc1OC | 3 | -11 | 0 | -32* | -10
CCNC(=O)C(=O)Nc1ccc(OC)c(Cl)c1 | 12 | -4 | 0 | -14 | -5
CCc1ccc(OCC(=O)Nc2ccc(S(=O)(=O)N3CCOCC3)cc2)cc1 | 44* | -1 | 2 | -1 | -6
CC(O)CNCCNCc1c(OCc2ccccc2)ccc2ccccc12 (stereo not drawn) | 122* | -4 | -1 | 3 | 13
O=C(NCCC(=O)N1CCN(c2ncccn2)CC1)c1ccccc1 | 1 | -1 | 0 | -33* | -4
O=C(C1COc2ccccc2O1)N1CCN(c2nc3ccc([N+](=O)[O-])cc3s2)CC1 (stereo not drawn) | 6 | 0 | 0 | -24 | -7
Cc1ccc(CSc2oc(-c3ccco3)nc2S(=O)(=O)c2ccc(Br)cc2)cc1 | 15 | 0 | 2 | -35* | -8
O=C(c1cccc([N+](=O)[O-])c1)N1c2ncnn2C2(CCCCC2)[C@@H]2CCCC[C@@H]21 | 5 | 0 | -1 | -3 | 7
CCc1ccc(Sc2cc(C(=O)NCc3cccc(OC)c3)c3ccccc3n2)cc1 | 13 | -2 | 3 | -32* | -1
COc1ccccc1NC(=O)CC1C(=O)NCCN1C(=O)Nc1ccc(Cl)c(Cl)c1 (stereo not drawn) | 4 | -5 | 1 | -30* | -11
O=C(NCC12CC3CC(CC(C3)C1)C2)c1cc2nc(-c3ccc(Cl)cc3)cc(C(F)(F)F)n2n1 | -1 | -2 | 1 | 7 | 2
CCCC[C@]12Cc3ccccc3C(O1)c1c(cc(-c3ccccc3)oc1=O)O2 | 12 | 1 | 3 | -22 | 1
O=c1oc2ccc3ccccc3c2cc1-c1nnc(Nc2ccccc2)s1 | 10 | 3 | 3 | 9 | -1
CCOC(=O)c1cc2c(N)c(C(=O)c3ccc(Br)cc3)sc2[nH]c1=O | 2 | -9 | 0 | 3 | 35*
Cc1c(C(=O)Nc2ccc3nc(N4CCOCC4)sc3c2)oc2ccccc12 | 2 | -3 | -1 | -43* | 4
SMILES | D1 agonist | D1 PAM | TRHR agonist | D1 antagonist | TRHR PAM
Cc1ccc(CN2CCC(CO)(CC3CCCCO3)CC2)o1 (stereo not drawn) | 0 | 5 | 0 | 7 | 14
CCCC(=O)N(c1ccc2oc(C)c(C(C)=O)c2c1)S(=O)(=O)c1ccc(C(=O)O)cc1 | 1 | -8 | 1 | -42* | -25
O=C(Nc1cccc(Br)c1)c1cc(-c2ccc3c(c2)OCCO3)on1 | 16 | -2 | -1 | -41* | 5
Cc1ccc(S(=O)(=O)Nc2ccccc2F)cc1C(=O)NNC(=O)c1ccccc1O | 1 | 1 | 0 | 2 | 0
Cc1cc2c(s1)c1cnn(Cc3cccc(Cl)c3)c(=O)c1n2C | 2 | 0 | 1 | -5 | 6
CCOc1ccc(NC(=O)NC23CC4CC(CC(C4)C2)C3)cc1 | 13 | -6 | 1 | -31* | 9
Cc1ccc(NC(=O)c2c(C)oc3ccc(O)c(CN4CCCCCC4)c23)cc1 | 4 | -1 | -1 | 22 | 6
